Measured values published in PubChem BioAssay AID2014 (Sanford-Burnham Center for Chemical Genomics, 2009).
“And” between values parts separate entries of the source, which are not always exact repeats. Equal entries are not always repeated. Screen size: about 290,000 compounds; about 3,000 (1%) were called active. No rule for the calls is given here. The list comes from a sample in which actives are over-represented; it also holds similar structures and randomly drawn compounds.

Target: Polyadenylate-binding protein 1 (Homo sapiens) (UniProt P11940)
Sequence (P11940 whole entry, looked up): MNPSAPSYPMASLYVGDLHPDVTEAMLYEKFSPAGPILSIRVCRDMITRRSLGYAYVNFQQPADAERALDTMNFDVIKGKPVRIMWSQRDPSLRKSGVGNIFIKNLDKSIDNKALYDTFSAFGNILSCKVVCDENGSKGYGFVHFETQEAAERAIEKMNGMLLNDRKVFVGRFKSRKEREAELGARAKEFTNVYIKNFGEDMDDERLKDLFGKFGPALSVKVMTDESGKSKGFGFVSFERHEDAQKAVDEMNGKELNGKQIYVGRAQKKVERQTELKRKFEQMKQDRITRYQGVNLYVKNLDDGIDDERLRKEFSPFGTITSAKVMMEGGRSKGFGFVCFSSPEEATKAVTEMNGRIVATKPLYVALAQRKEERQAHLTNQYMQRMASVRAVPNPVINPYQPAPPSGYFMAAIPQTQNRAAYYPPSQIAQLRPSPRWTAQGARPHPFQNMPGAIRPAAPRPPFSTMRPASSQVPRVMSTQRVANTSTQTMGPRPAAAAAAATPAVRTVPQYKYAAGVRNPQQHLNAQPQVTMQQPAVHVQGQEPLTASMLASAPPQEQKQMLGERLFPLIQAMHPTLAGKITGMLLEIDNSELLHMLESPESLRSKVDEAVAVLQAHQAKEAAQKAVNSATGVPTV
Assay: blockers of PABP interaction with poly(A) – biochemical, fluorescence polarization, uHTS, primary screen (AID 2014);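 also: calls also rest on retests at 20 µM and on dose response follow-up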
Conditions: PABP-poly(A) RNA binding, stronger effect = higher value

Compound | inhibition (at 35 µM) | inhibition (confirmation repeats, at 20 µM)
CCN1CCN(CCNC(=O)c2ccc3c(c2)NC(=O)/C(=C\c2ccc(OC)c(OC)c2)S3)CC1 | 6.5% (inactive) | –
NS(=O)(=O)c1ccc(-c2ccc(/C=C3\SC(=O)NC3=O)o2)cc1 | 7.1% (inactive) | –
O=C(CCN1C(=O)[C@H]2CC=CC[C@H]2C1=O)NCc1nc(-c2ccccc2)no1 | 15.4% (inactive) | –
CN1CCc2c(sc3c2c(NCc2ccco2)nc2nnnn23)C1 | 94.1% (active) | –
CN1/C(=C\C=C2\N=C(c3ccc(F)cc3)OC2=O)C(C)(C)c2ccccc21 | 120% (active) | 105%
CN(C(=O)COC(=O)c1cc(-c2ccco2)nc2ccccc12)C1CCS(=O)(=O)C1 (stereo unspecified) | 77.7% (active) | –
Cc1cc(C)c2nc(-c3ccco3)cc(C(=O)O)c2c1 | 91.2% (active) | –
Cc1cccc2c1cnn2C(=O)CCC(=O)NC1CCCCC1 | -10.3% (inactive) | –
O=C1CCCC2=C1C(c1cccs1)CC(=O)N2c1ccc(F)cc1 (stereo unspecified) | -1.2% (inactive) | –
CCOC(=O)C1(Cc2cccc(OC)c2)CCCN(C(=O)CCSC)C1 (stereo unspecified) | 15.2% (inactive) | –
CN(C)CCCNC(=S)N1CCC(c2nc3ccccc3[nH]2)CC1 | -6% (inactive) | –
CCOC(=O)c1c(C)[nH]c(C2=NNC(=NC(C)COC)SC2)c1C (stereo unspecified) | 50.4% (active) | 104%
O=C(O)CCCN1C(=O)c2ccccc2Sc2ncccc21 | 16.4% (inactive) | –
Cc1ccc(/C=C/C(=O)Nc2cc(S(=O)(=O)N3CCCCCC3)ccc2OCC(F)(F)F)o1 | -0.3% (inactive) | –
CCOC(=O)N1CCN(Cc2nc3cc(NC(=O)CC)ccc3n2CC)CC1 | 1.3% (inactive) | –
C[N+](C)(C)CCNC(=O)c1cc[n+](Cc2ccccc2)c(/C=N/O)c1 | 54.2% (active) | 73.1%
CC(C)(C)C1CCC(C(=O)NCC(c2cccs2)N2CCOCC2)CC1 (stereo unspecified) | 15.6% (inactive) | –
Cc1ccc(CCC(=O)Nc2ncc(Cc3cc(Cl)ccc3Cl)s2)o1 | 29.5% (inactive) | –
Cc1ccc(S(=O)(=O)N(CC(=O)NCc2ccco2)c2ccccc2C)cc1 | 3% (inactive) | –
NC(=O)c1c(NC(=O)CSc2nc(N)cc(=O)[nH]2)sc2c1CCCC2 | 9.6% (inactive) | –
CN(C(=O)c1cccc(OC2CCN(S(=O)(=O)N(C)C)CC2)c1)C1CCOC1 (stereo unspecified) | 17.8% (inactive) | –
Cc1ccc2c(cnn2C(=O)CCC(=O)NC2CCCC2)c1 | -2.1% (inactive) | –
CCN(C(=O)CSc1nnc(-c2ccncc2)o1)c1ccccc1 | -2.5% (inactive) | –
CCOc1cccc(=O)c2c(C)n(CC3CCCO3)c(C)c12 (stereo unspecified) | 92.6% (active) | –
O=C(Nc1ccccc1)/C(=C\c1ccco1)NC(=O)c1ccco1 | 14.9% (inactive) | –

Compound | inhibition (at 35 µM) | inhibition (confirmation repeats, at 20 µM)
Cc1cccc(-c2nnc(SCC(=O)O)n2Cc2ccccc2)c1 | 0.6% (inactive) | –
CC(NC(=O)CCCC1CCCCC1)c1ccc(S(N)(=O)=O)cc1 (stereo unspecified) | -0.5% (inactive) | –
Clc1ccc(CN2CCCCCC2)cc1Cl | 17.8% (inactive) | –
Cn1cccc1/C=C1\SC(=O)N(CC(=O)Nc2ccc(F)cc2)C1=O | 2.5% (inactive) | –
CC(C)C[C@@H](CO)N1CCN(Cc2ccc(O)cc2)CCC1=O | 1.4% (inactive) | –
C[C@H]1[C@H]2c3nc4ccccc4n3C[C@H]1ON2C1CCCCC1 | -0.1% (inactive) | –
Cc1cc(=O)oc(C)c1C(=O)NCc1ccc(F)cc1 | 28.4% (inactive) | –
Fc1ccccc1N=C1Nc2cccc3cccc1c23 | -10.8% (inactive) | –
C=CCn1c(SCc2ccccc2)nc2c1c(=O)[nH]c(=O)n2C | -1.9% (inactive) | –
CCCc1nc(-c2cc3cc(C)ccc3[nH]c2=O)no1 | 61.5% (active) | 60%
CCOC(=O)N1CCN(C(=O)COCc2cc(-c3ccc4c(c3)OCO4)on2)CC1 | 3.8% (inactive) | –
CC1CCN(S(=O)(=O)c2ccc3c(c2)n(C)c(=O)n3C)CC1 | -1.1% (inactive) | –
O=C(COc1ccc(Cl)cc1)Nc1ccccc1CO | 4.7% (inactive) | –
CCOC(=O)c1sc2nc(CSc3ccccc3)[nH]c(=O)c2c1C | 9.6% (inactive) | –
O=S(=O)(c1ccc(F)cc1)N1CC=C(c2ccccc2)CC1 | 4.6% (inactive) | –
COc1ccc(N(Cc2ccc(N(C)C)cc2)C(=O)c2ccc(S(C)(=O)=O)cc2)cc1 | -1.6% (inactive) | –
CC(C)(C)OC(=O)NNc1c2ccccc2nc2ccccc12 | -1.9% (inactive) | –
COc1cccc(CNc2ncc(-c3ccccc3)n2C)c1 | -1.9% (inactive) | –
COc1ccccc1N1CCN(S(=O)(=O)c2ccc(Cl)cc2)CC1 | -9.7% (inactive) | –
O=C(/C=C/c1ccc(Cl)cc1Cl)c1cccnc1 | -1% (inactive) | –
COc1ccc(C(=O)NC(C)c2nccs2)cc1OC1CCN(C(C)C)CC1 (stereo unspecified) | 1.2% (inactive) | –
COc1ccc(-c2cc(C(=O)N3CCN(Cc4ccc5c(c4)OCO5)CC3)on2)cc1OC | 6.7% (inactive) | –
N#Cc1ccccc1CN1C(=O)S/C(=C/c2cccn2-c2cccc(C(=O)O)c2)C1=O | 37.4% (active) | 65.8%
C=CCNc1nnc(SCC(=O)N2CCCCC2)c2ccccc12 | 116% (active) | 56.4%
O=C(NCc1ccccn1)c1ccc2nc(-c3ccco3)c(-c3ccco3)nc2c1 | 77.7% (active) | –

Compound | inhibition (at 35 µM) | inhibition (confirmation repeats, at 20 µM)
O=C1CCNCCN1[C@H](CO)Cc1ccccc1 | -8.7% (inactive) | –
Cc1ccc(N2C(=O)C3C4C=CC(CC4)C3C2=O)cc1Cl (stereo unspecified) | 0.6% (inactive) | –
Cc1cccc(Nc2nc(-c3ccccc3)cs2)n1 | 3.3% (inactive) | –
COc1ccc(Cc2nnc(NC(=O)c3ccc(OC)cc3OC)s2)cc1 | -6% (inactive) | –
CCN(CC(=O)NCc1cccs1)C(=O)c1cccc(S(=O)(=O)Nc2ccccc2OC)c1 | 60.4% (active) | 70.6%
Cc1nc2ccccc2c(=O)n1Cc1ccc([N+](=O)[O-])cc1 | -8.9% (inactive) | –
CCc1ccc(N2CC(C(=O)N3CCCCCC3)CC2=O)cc1 (stereo unspecified) | -12.2% (inactive) | –
COC(=O)c1c(NC(=O)c2c(Cl)cnn2C)sc(C)c1C | -5.8% (inactive) | –
Oc1ccc(N=Cc2sc3ccccc3c2Cl)cc1 | -14% (active) | 68.6%
CCSc1nnc(NC(=O)c2ccc(C)cc2)s1 | -4.4% (inactive) | –
Cc1cc(C)n(Cc2cnc(N3CCOCC3)s2)n1 | 55% (active) | 89.9%
CC(C)(C)C(=O)CN1C2=NCCN2c2ccccc21 | -8.1% (inactive) | –
Cc1cccc(NC(=O)Nc2nnc(-c3ccccc3)o2)c1 | -0.4% (inactive) | –
COc1ccc(-n2c(=O)[nH]c3cc(C(=O)NCCc4ccc(OC)c(OC)c4)ccc3c2=O)c(OC)c1 | 11% (inactive) | –
CO/N=C(\N)c1ccc([N+](=O)[O-])cc1 | -0.6% (inactive) | –
COc1cccc(N(C(=O)CNC(=O)c2ccco2)C(C(=O)NC2CCCCC2)c2cccnc2)c1 (stereo unspecified) | 10.1% (inactive) | –
CS(=O)(=O)c1sc2nc(-c3ccccc3)cc(-c3ccccc3)c2c1N | 117% (active) | –
Nc1nc(-c2ccccc2)cc(-c2ccccc2)n1 | 9.3% (inactive) | –
CCOc1ccc(S(=O)(=O)Nc2ccc(OC)nc2)cc1 | 9.7% (inactive) | –
O=C(CCNS(=O)(=O)c1cccs1)N1CCN(c2ccc(F)cc2)CC1 | 2.5% (inactive) | –
CCCSc1nc(NCc2ccco2)c2c3c(sc2n1)COC(C)(CC)C3 (stereo unspecified) | 9.5% (inactive) | –
Cc1cccc(C(=O)NNC(=O)CSc2nnc(C(C)C)n2C)c1 | 0.1% (inactive) | –
Cc1c(C2=CCN(S(=O)(=O)c3ccc(Cl)cc3)CC2)c2ccccc2n1C | 4.5% (active) | 95.9%
O=C(NCCN1CCOCC1)c1ccc(/C=C2\Sc3ccccc3N(Cc3ccc(F)cc3)C2=O)cc1 | -1.5% (inactive) | –
Cc1ccc(C2SCC(=O)N2c2ccccc2)cc1 (stereo unspecified) | -0.7% (inactive) | –

Compound | inhibition (at 35 µM) | inhibition (confirmation repeats, at 20 µM)
Cc1cc(=O)n2[nH]c(-c3sccc3-n3c(C)ccc3C)cc2n1 | 31.1% (active) | 94.5%
CCC(=O)N1CCCc2ccccc21 | 59.1% (active) | –
CC1=NN(C(N)=S)C(=O)C1N=Nc1cc(Cl)ccc1Cl (stereo unspecified) | 11.1% (inactive) | –
Cc1ccc(C(=O)Oc2coc(CSc3nnc(NC(=O)c4cccs4)s3)cc2=O)cc1C | -2.3% (active) | 88.5%
COc1ccccc1-n1c(-c2cc(-c3ccco3)[nH]n2)n[nH]c1=S | 39% (active) | 56.9%
Cc1nc(-c2ccc(F)cc2)c(CC(=O)N2CCN(S(=O)(=O)c3ccc(F)cc3)CC2)s1 | 6.2% (inactive) | –
COc1ccc(CCN(C)C(=O)C2CCCN(Cc3ccc(OC)c(OC)c3)C2)cc1OC (stereo unspecified) | 11.9% (inactive) and 7% (inactive) | –
CCN(CC)c1ccc(/C=N/Nc2nc(C)cc(C)n2)c(O)c1 | 16.6% (active) | 67.4%
CN(C)c1ccc(S(=O)(=O)NCC(=O)NCC2CCCCC2)cc1[N+](=O)[O-] | 13.4% (inactive) | –
O=C(NCCCN1CCOCC1)c1cc(-c2ccccc2F)no1 | -8% (inactive) | –
CCOC(=O)c1ccccc1NC(=O)COC(=O)CCC(=O)N1CCOCC1 | -1.1% (inactive) | –
Cc1ccc(C2Nc3cccc4cccc(c34)N2)cc1 | 39.9% (inactive) | –
COc1ccccc1OC(C)C(=O)Nc1ccc(S(=O)(=O)Nc2nccs2)cc1 (stereo unspecified) | 4.4% (inactive) | –
CCOc1ccc(N(C)S(=O)(=O)c2cnc[nH]2)cc1 | -4.6% (inactive) | –
O=C(c1c(F)cccc1F)N1CCN(c2ncc(Br)cn2)CC1 | 0.7% (inactive) | –
COc1ccc(NC(=O)CCN2C(=O)/C(=C/c3ccc4c(c3)OCO4)SC2=S)cc1 | 28.4% (inactive) | –
COc1ccc2[nH]c(=O)c(-c3noc(-c4ccc(F)cc4)n3)cc2c1 | 1.1% (inactive) | –
COC(=O)c1sccc1NC(=O)c1ccc(Cl)cc1 | 4.7% (inactive) | –
Cc1cc(/C=C2/SC(=O)N(CC(=O)N3CCCC3)C2=O)c(C)n1C | 19.7% (inactive) | –
Cc1c(CCC(=O)O)c(=O)oc2cc3occ(-c4ccccc4)c3cc12 | 32.6% (inactive) | –
CC(/C=N/NC(=O)c1ccncc1)=C\c1ccco1 | 14.8% (inactive) | –
NNC(=O)c1cnn(-c2ccccc2)c1C(F)(F)F | 10.3% (inactive) | –
